Screening results: PubChem BioAssay, several laboratories
PHOSPHO1 block = blocks human PHOSPHO1 phosphatase activity. Q8TCT1. recombinant PHOSPHO1, absorbance phosphatase assay. inhibition, % at 13.3 µM. 290,000 tested, 1.1% active. AID 1565; in the data active = inhibition above about 60%
Target sequence (Q8TCT1 whole entry, looked up): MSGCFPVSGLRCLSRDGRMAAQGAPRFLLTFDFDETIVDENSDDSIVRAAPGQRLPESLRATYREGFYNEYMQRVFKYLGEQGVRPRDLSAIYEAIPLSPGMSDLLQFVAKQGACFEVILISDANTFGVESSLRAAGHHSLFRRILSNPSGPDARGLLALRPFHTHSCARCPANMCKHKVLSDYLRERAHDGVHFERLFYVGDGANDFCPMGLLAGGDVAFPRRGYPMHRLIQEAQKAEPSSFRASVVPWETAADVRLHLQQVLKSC
TPT1 inh = C. albicans TPT1 enzyme inhibition; recombinant caTPT1, FP RNA substrate dephosphorylation; inhibition, % at 5 µM; 300,000 tested, 0.81% active; AID 1962;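 active = inhibition above the mean of all tested compounds plus 3 SD, set per screening campaign, cut at about 24% in these data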
Platelet DG rel = platelet dense granule release activity; inhibition, %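 (compounds screened at 7.5 µM in platelet-rich plasma)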; 300,000 tested, 0.22% active; human platelet-rich plasma, SFLLRN dense granule ATP release, luminescence;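 active = mean replicate score, as percent of positive control, at or above 50; inconclusive = mean below 50 but at least one replicate at or above 50; inactive = mean and every replicate below 50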
WT yeast gro inh = growth inhibition of WT yeast, mitochondrial fusion screen; mitochondrial fusion phenotypic screen, WT strain; inhibition, % at 10 µM; 190,000 tested, 2.1% active; in the data active = inhibition above about 58%; tested in S. cerevisiae
Rtt109 Vps75 = C. albicans Rtt109 histone acetyltransferase inhibition | AID 540336 | 330,000 tested, 0.16% active | purified Rtt109/Vps75, ThioGlo CoA-SH fluorescence, 4 h | inhibition, % at 34.9 µM;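 active = inhibition of at least 50% in every replicate; inconclusive = best replicate reaches 50% inhibition but some replicates fall short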
Target sequence (Q5AAJ8 whole entry, looked up): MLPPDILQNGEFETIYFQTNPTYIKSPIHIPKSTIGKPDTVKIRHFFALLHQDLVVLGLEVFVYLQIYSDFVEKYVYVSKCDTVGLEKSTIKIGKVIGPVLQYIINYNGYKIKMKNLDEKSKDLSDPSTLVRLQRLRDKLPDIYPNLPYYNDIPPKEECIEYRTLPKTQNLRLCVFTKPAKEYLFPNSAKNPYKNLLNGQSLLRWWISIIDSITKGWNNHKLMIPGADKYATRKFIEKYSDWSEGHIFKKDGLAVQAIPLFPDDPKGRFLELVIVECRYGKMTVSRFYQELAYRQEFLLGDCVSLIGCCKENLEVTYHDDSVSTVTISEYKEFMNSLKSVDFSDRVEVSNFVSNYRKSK
SKKanGAS inh = SKKanGAS growth inhibition | S. pyogenes SKKanGAS, kanamycin growth, BacTiter-Glo, 6 h | inhibition, % at 7.5 µM | 300,000 tested, 1.3% active | AID 1662;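 active = mean replicate score, as percent of positive control median, at least 50; inconclusive = mean below 50 but one replicate at or above 50; inactive = mean and every replicate below 50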;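 note: strain carries kanamycin resistance gene driven by streptokinase promoter and grows in 40 µg/ml kanamycin; loss of luminescence reflects streptokinase promoter inhibition or plain growth inhibition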
Hits are given with their value; 0 = inactive; ? = inconclusive; - = not tested or not shown; ! = a repeat was not active. Only some compounds are listed: those with a hit (about 3.9% of all), similar ones and a draw of the others.

SMILES	PHOSPHO1 block	TPT1 inh	Platelet DG rel	WT yeast gro inh	Rtt109 Vps75	SKKanGAS inh
CCOc1ccc(S(=O)(=O)NN)cc1	92.4	0	-	-	0	0
NC(CO)C(=O)NNCc1ccc(O)c(O)c1O (centres undefined)	0	0	0	0	79!	0
CSc1nc(/C=C2\C=Nc3ccccc32)c(O)n1C	0	0	69.6	0	0	0
COc1ccccc1C(=O)Nc1ccc(NC(=O)C2CCCCC2)nc1	0	0	0	-	0	0
CCCOP(=O)(OCCC)C(Nc1cccc(C(F)(F)F)c1)c1ccc(C)cc1 (centres undefined)	0	0	0	75	0	0
COc1ccc(C2CC(c3ccccc3)=NN2S(=O)(=O)c2ccccc2)cc1 (centres undefined)	0	0	0	-	0	0
N/C(Cn1cncn1)=N\NC(=O)C(=O)Nc1ccccc1	0	0	0	0	0	0
CC(C)(C)c1cc[n+](C2=C([O-])c3ccccc3C(=O)/C2=N\S(=O)(=O)c2cccs2)cc1	0	0	0	-	-	56
Cc1ccc(C(=O)OCC(=O)NCc2ccc(Cl)cc2Cl)o1	-	-	-	-	0	-
COc1ccc(C(CCNCc2ccccc2)c2ccc(F)cc2)cc1 (centres undefined)	0	0	0	60	0	0
O=[N+]([O-])c1ccccc1S(=O)(=O)NCCC1=CCCCC1	0	0	0	71	0	0
CC(C)C[C@H](NC(=O)N1CCn2c1nc1ccccc12)C(=O)N1CCCCC1	0	0	0	-	0	0
COCc1cc(=O)[nH]c(Nc2nc3ccc(C)cc3o2)n1	0	0	0	0	0	69.7
CCC(C)Sc1cc(C(F)(F)F)c(C(=O)Nc2ccc(Cl)cc2)cn1 (centres undefined)	0	0	0	-	0	70
Clc1nc(Nc2ccccc2)nc(Nc2ccccc2)n1	0	0	0	0	50	0
N#Cc1ccc(OCC(=O)NNC(=S)NC2CCCCC2)cc1	-	-	-	-	0	-
c1ccc2c(c1)oc1c(N3CCN(Cc4ccc5c(c4)OCO5)CC3)ncnc12	0	-	0	76	-	0
S=c1[nH]nc(Nc2cccc(Cl)c2)s1	79.5	0	0	0	0	0
S=c1[nH]nc(CSCc2ccccc2Cl)n1C1CCCCC1	0	-	0	73.6	0	0
Cc1cc(Cl)ccc1OCC(=O)OCC(=O)NC1CCS(=O)(=O)C1 (centres undefined)	-	-	-	-	0	-
CCCCn1c(N)c(N(CC(C)C)C(=O)CSc2nn(-c3ccc(F)cc3)c(=S)s2)c(=O)[nH]c1=O	-	-	-	-	0	-
COC(=O)c1ccc(OC(=O)CCN2c3ccccc3Sc3ccccc32)cc1	0	0	0	61.3	0	0
N=C(N)N=Nc1c(O)[nH]c2ccc(Br)cc12	0	0	0	0	0	0
C[C@@H](O)[C@H]1C(=O)N2C(C(=O)O)=C(S[C@@H]3CN[C@H](C(=O)N(C)C)C3)[C@H](C)[C@H]12	-	0	0	-	-	110
CCn1c(=O)c(C(=O)Nc2ccccc2)c(O)c2ccccc21	0	0	0	-	0	0
SMILES	PHOSPHO1 block	TPT1 inh	Platelet DG rel	WT yeast gro inh	Rtt109 Vps75	SKKanGAS inh
O=C(N/N=C\c1ccc([N+](=O)[O-])o1)c1cncc(Br)c1	0	0	0	-	0	0
O=C(Nc1ccc(F)cc1F)N1CCN(CCc2ccccc2)CC1	68	0	0	-	0	0
O=C(Nc1nnc(-c2ccc3c(c2)CCCC3)o1)c1ccc(Cl)cc1Cl	0	0	0	0	0	96
COCCN(CC(=O)Nc1cccc(C)c1C)C(=O)c1cc2c(s1)CCC2	-	-	-	-	0	-
S=c1[nH]nc(CCc2ccccc2)n1Cc1ccccc1	0	0	0	0	0	0
Cc1ccc(O)c(/C=N/NC(=O)Cc2ccc(Cl)cc2)c1	0	0	0	-	0	97
CNC(=S)N=Nc1c(O)[nH]c2ccccc12	0	0	0	0	0	0
COc1cccc(/C=N/NC(=O)c2ccc(-c3ccccc3)cc2)c1O	0	0	0	0	0	0
CCC(=O)N(c1nnc(SCC(=O)Nc2ccccc2Cl)s1)C1CC1	-	-	-	-	0	-
CNc1cc(CSC)nc(SCc2ccc(Cl)cc2Cl)n1	0	0	0	85.1	0	0
S=C(NCCCc1ccccc1)Nc1ccccc1Cl	0	0	0	67.6	0	0
COc1ccccc1-c1sc2cc3c(cc2c1C#Cc1cncn1C)OCO3	-	-	-	-	0	-
O=C(Cc1ccccc1Cl)Nc1cccc(S(=O)(=O)N2CCCCCC2)c1	-	-	-	-	0	-
COc1ccc(N2CCN(C(=O)CN3c4cccc5cccc(c45)S3(=O)=O)CC2)cc1	-	-	-	-	0	-
CCc1ccc(OCC2c3cc(OC)c(OC)cc3CCN2C(=S)NC)cc1 (centres undefined)	0	0	0	75	0	0
Cc1ccc2[nH]c(=O)c(C3C(C#N)=C(N)Oc4c3ccc3cccnc43)cc2c1 (centres undefined)	82.7	0	0	0	0	0
CCN1C(=O)/C(=C/c2cnn(CC)c2C)SC1=S	0	0	0	0	0	0
CCCCOC(=O)c1ccc(NC(=O)c2nn(C)cc2Br)cc1	0	0	0	60	0	0
Cc1cccc(OCc2n[nH]c(=S)n2C2CCCCC2)c1	0	0	0	67.4	0	0
CCOc1ccc(C(=O)CCC(=O)N2CCN(c3ncccn3)CC2)cc1	-	0	0	-	0	0
COCc1ccccc1C1=CC(=O)C[C@H](c2ccc(F)cc2)C1	-	-	-	-	0	-
O=C(NCc1nnc(SCc2ccc(C(F)(F)F)cc2)n1-c1ccccc1)C12CC3CC(CC(C3)C1)C2	0	0	0	71.8	0	0
CCn1nc(C(=O)OCC(=O)NCCN2C(=O)CSC2=O)c2ccccc2c1=O	72	0	0	0	0	0
Cc1cc(N2CCN(C)CC2)nc2ccc(NC(=S)N3CCN(c4ccc(Cl)cc4)CC3)cc12	0	0	0	97	0	0
COc1ccc(/C=N/n2c(-c3cc(C)[nH]n3)n[nH]c2=S)cc1OC	93	0	0	-	-	0
SMILES	PHOSPHO1 block	TPT1 inh	Platelet DG rel	WT yeast gro inh	Rtt109 Vps75	SKKanGAS inh
CC(C)C(C(=O)Nc1ccccc1F)N1C(=O)c2ccccc2C1=O (centres undefined)	-	0	0	-	0	0
Cc1ccc(NC(=S)C2=C(O)c3sccc3N(C)S2(=O)=O)cc1	75.5	0	0	0	0	0
O=C(/C=C/c1cccs1)NC(=S)Nc1ccc(S(=O)(=O)Nc2ccccc2C(F)(F)F)cc1	0	0	0	-	0	59
O=C(CCN1c2ccccc2Sc2ccccc21)Oc1ccccc1	0	0	0	0	0	0
c1ccc(-c2nnc(CSc3nnc(-c4ccncc4)n3Cc3ccco3)o2)cc1	0	0	0	81.7	0	0
Nc1ccc(Sc2cc(Cl)nc(N)n2)cc1	0	0	0	0	-	0
Cc1ccc(C(=O)COC(=O)CNC(=O)COc2ccccc2C)cc1C	0	0	0	0	0	0
Cc1cccc(Nc2nc(N)c([N+](=O)[O-])c(N3CC(C)CC(C)C3)n2)c1 (centres undefined)	0	0	0	95.9	0	0
O=C(NC1CCCC1)C(c1ccc(F)cc1)N(C(=O)c1csnn1)c1ccccc1 (centres undefined)	0	0	0	-	52	0
